Screening results deposited in PubChem by National Center for Advancing Translational Sciences (NCATS).
CBFb RUNX1 block – inhibitors of human CBF-beta and RUNX1 interaction; AlphaScreen CBFb-His/RUNX1-biotin binding, biochemical; Potency, µM (highest dose often 59.8 µM), for inactives: top-dose activity, negative = inhibition, actives largely listed as inhibitors; 230,000 tested, under 10 active; further: % of control where 0% means no effect
Target sequence (Q01196 whole entry, looked up): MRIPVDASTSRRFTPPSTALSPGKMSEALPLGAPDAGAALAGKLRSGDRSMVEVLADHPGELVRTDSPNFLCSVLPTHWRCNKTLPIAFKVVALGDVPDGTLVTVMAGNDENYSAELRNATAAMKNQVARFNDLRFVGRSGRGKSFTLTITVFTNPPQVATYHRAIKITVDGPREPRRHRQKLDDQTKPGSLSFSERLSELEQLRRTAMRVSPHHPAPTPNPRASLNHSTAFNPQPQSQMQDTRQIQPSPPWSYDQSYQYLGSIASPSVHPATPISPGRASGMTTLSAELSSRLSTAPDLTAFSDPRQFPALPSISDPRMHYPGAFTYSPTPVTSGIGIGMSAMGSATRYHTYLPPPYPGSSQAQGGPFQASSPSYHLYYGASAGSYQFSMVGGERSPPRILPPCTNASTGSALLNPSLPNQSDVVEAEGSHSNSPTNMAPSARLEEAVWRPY
Target sequence (Q13951 whole entry, looked up): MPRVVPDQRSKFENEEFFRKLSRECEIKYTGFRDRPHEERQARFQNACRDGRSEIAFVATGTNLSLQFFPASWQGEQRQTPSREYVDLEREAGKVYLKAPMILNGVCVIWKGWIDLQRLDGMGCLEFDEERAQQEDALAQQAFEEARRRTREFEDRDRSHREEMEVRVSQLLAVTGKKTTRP
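AlphaScreen binding: CBFb-His and RUNX1-biotin (30 nM each) preincubated 20 min, compound added for 15 min, then nickel and streptavidin beads for 90 min, all at room temperature. Disruption of the interaction by any mechanism counts as activity.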
RGS12 GoLoco inh – inhibitors of human Gai1-RGS12 GoLoco interaction (red fluorophore) | P63096 | Gai1:RGS12 GoLoco peptide FP, rhodamine, 10 min | Potency, µM (top dose mostly 61.6 µM), for inactives: at the highest dose activity, negative = inhibition, most hits filed as inhibitors | 0.44% of 230,000 active; active means well fitted inhibition curve with a large enough effect, not every such curve was filed as active; inactive means no such curve, though single readings can be large or run the other way; further: potency means the concentration at half of the fitted maximal effect; on the % scale 0 is the no-effect control and ±100 the full control effect; nearly all actives have a fitted effect of over 30% in size
ERK EGF block – EGF-driven ERK pathway inhibition | HEK293-V1b, EGF-stimulated phospho-ERK AlphaScreen | Potency, µM (titrated, usually from 11.5 µM), for the others: at the highest dose activity change, negative = inhibition, hits mostly inhibitors | 0.41% of 130,000 active | AID 1454;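 further: potency means the concentration at half of the fitted maximal effect; plate controls were stimulated vehicle wells for no effect and unstimulated vehicle basal for full effect; nearly all actives have a fitted effect of over 55% in size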
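HEK293 cells stably expressing V1b receptor, serum-reduced (1% FBS) overnight, pretreated 30 min with compound, then stimulated 5 min with 25 nM EGF; phospho-ERK detected by AlphaScreen SureFire. AC50 from Hill fits, normalized to DMSO and EGF.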
* = called active by the depositor; i = inactive; u = inconclusive; x = no result shown; ! = not active in a repeat; [ ] = remark or other dose. An excerpt weighted towards active compounds, which were near 0.5% of everything screened. Unless noted, the call rests on the fitted dose curve; in most records, active means well fitted curve in the direction sought with a large enough effect; inconclusive means small, poorly fitted or top-dose-only effect, or another doubt; inactive means no such curve, though single readings can be large; an effect the other way counts as inactive or inconclusive.

SMILES	CBFb RUNX1 block	RGS12 GoLoco inh	ERK EGF block
CC(=O)OC1CC(OC(C)=O)[C@]2(C)C(CC(O)[C@]3(C)C2CC[C@@]2(C)C(c4ccoc4)OC(=O)C4O[C@]432)C1(C)C (stereo partly specified)	4.8%	12.2%	20.1%
CC1CCN(C2=C(NS(=O)(=O)c3ccc(Cl)cc3)C(=O)c3ccccc3C2=O)CC1	x	8.9%	15.8µM*
N#Cc1ccc(NC(=O)Cn2c3[n+](c4ccc(C(F)(F)F)cc42)CCCCC3)cc1	1.2%	3.7%	-1.1%
c1ccc(C(c2cccc3c2ccc2ccccc23)[C@H](c2ccccc2)c2cccc3c2ccc2ccccc23)cc1 (stereo partly specified)	x	9.1%[14.2 µM]	x
Cc1ccc(Nc2ncnc3ccccc23)cc1	9.1%	-0.4%	25.1µM*
CC(OCc1ccccc1)C(NC(=O)OC(C)(C)C)C(=O)NC1COC2CC(n3ccc(=O)[nH]c3=O)OC12 (stereo unspecified)	16.4%	x	x
Cc1cc2c3c(cccc3n1)C(=O)c1ccccc1-2	-25.7%	-20.4%	14.8%
c1ncc(CCCC2CCNCC2)[nH]1	10.5%	x	x
O=c1c(O)cccc2cc(O)c(O)c(O)c12	x	3.98µM*!	u
O=C(O)c1cccc(/C=C2/C[C@@H]3[C@@H](/C=C/[C@@H](O)C4CCCCC4)[C@H](O)C[C@@H]3O2)c1	1.9%	x	x
COc1ccc(C2/C=C\CN(C(=O)C3CC3)C(Cc3ccccc3)C(=O)N2Cc2ccc(F)cc2)cc1 (stereo unspecified)	7.5%	x	x
COc1ccccc1NC1=C(N2CCCCC2)C(=O)c2ccccc2C1=O	6.6%	-10.8%	25.1µM*
CN1\C(=C/C=C/C=C/C=[N+](C)C)C(C)(C)c2ccccc21	-22.5%	i	15.8µM*
COc1ccc(C2/C=C\CN(C(=O)c3ccc(C)cc3)C(C)C(=O)N2Cc2ccc(F)cc2)cc1 (stereo unspecified)	15.2%	x	x
c1ccc(C[n+]2cccc3c4ccccc4ccc32)cc1	-1.1%	12.6%	x
COc1cccc([C@@H]2Oc3ccc(Br)cc3C(=O)[C@H]2OC(=O)Nc2ccc(OC(F)F)cc2)c1	-4.4%	-7.8%	0.5%
CC(C)CC1NC(=O)C(CCCN)NC(=O)C(C(C)C)NC(=O)C2CCCN2C(=O)C(Cc2ccccc2)NC(=O)C(CC(C)C)NC(=O)C(CCCN)NC(=O)C(C(C)C)NC(=O)C2CCCN2C(=O)C(Cc2ccccc2)NC1=O (stereo unspecified)	-11.6%	6.4%	3.55µM*
COCCn1c(=O)c(-c2ccc(F)cc2)nc2cncnc21	x	5.4%	10.0%
CCCCCCCCCCCCC/C=C/[C@@H](O)[C@@H](N)COP(=O)(O)O	2.4%	22.4µM*!	-15.1%
Brc1ccc(Nc2ncnc3[nH]ncc23)cc1	7.7%	3.2%	u
CCOC(=O)c1sc(Nc2nc3cc4c(cc3s2)OCO4)cc1C	2.1%	29.1%	u
C#C[C@]1(O)CC[C@H]2C3CCC4=Cc5oncc5CC4(C)C3CCC21C (stereo partly specified)	4.3%	6.4%	19.0%
Cc1ccc(-c2csc(=Nc3cccnc3)n2CCCN2CCCC2=O)cc1C	-3.8%	13.4%	-5.2%
COc1cc2ncnc(NCc3ccc(C)cc3)c2cc1OC	16.1%	-10.3%	x
CC(=O)[C@]1(O)Cc2c(O)c3c(c(O)c2[C@@H](O[C@H]2C[C@H](N)[C@H](O)[C@H](C)O2)C1)C(=O)c1ccccc1C3=O	0.7%	1.58µM*	u
SMILES	CBFb RUNX1 block	RGS12 GoLoco inh	ERK EGF block
N[C@@H](CSSC[C@H](N)C(=O)O)C(=O)O	2.0%	x	x
COc1ccc(C2CC(=O)Oc3c(C(CCN4CCOCC4)c4ccc5c(c4)OCO5)c(OC)cc(OC)c32)cc1 (stereo unspecified)	-21.3%	x	x
CCN(CC)S(=O)(=O)c1cc(NC(=O)Cn2ncc(Cl)c(Cl)c2=O)ccc1C	u	6.9%	20µM*
C[N+]12CCCCC1[C@@H](CO)CCC2 (stereo partly specified)	10.8%	4.47µM*	3.3%[57.5 µM]
CC(=O)c1c(COC(=O)c2ccc(C)cc2)nc2ccccc2[n+]1[O-]	-1.3%	-2.6%	-7.5%[57.5 µM]
O=C(O)c1cc(O)c2c(c1)[C@H]([C@H]1c3cc(C(=O)O)cc(O)c3C(=O)c3c(O[C@@H]4OC(CO)C(O)C(O)C4O)cccc31)c1cccc(O[C@@H]3OC(CO)C(O)C(O)C3O)c1C2=O (stereo partly specified)	x	7.94µM*	-1.8%
CC1(C)O[C@@H]2[C@@H](O1)C(c1ccccc1)(c1ccccc1)OP(=O)(O)OC2(c1ccccc1)c1ccccc1	-8.6%	2.8%	-10.3%
CSCC[C@H](NC(=O)[C@H](CC(C)C)NC(=O)CNC(=O)[C@H](Cc1ccccc1)N(C)C(=O)[C@H](Cc1ccccc1)NC(=O)[C@H](CC(=O)O)NC(=O)[C@@H](N)CC(=O)O)C(N)=O	3.5%	x	x
Cc1c(Nc2cc(Cl)c3nonc3c2[N+](=O)[O-])c(=O)n(-c2ccccc2)n1C	0.4%	-34.8%	u
CC1=CC(=O)C2=C(C)CC[C@H]3[C@H](C)C(=O)O[C@@H]3C12 (stereo partly specified)	9.3%	x	x
Cc1cccc(NC(=O)CN2C(=O)N/C(=C\c3cccn3-c3cccc(C(=O)O)c3)C2=O)c1	-27.0%	-17.9%	-7.8%
CC(=O)Oc1c(C)cc(OCC(O)CNC(C)C)c(C)c1C (stereo unspecified)	-4.0%	13.5%	x
C=CCn1c(=O)c2c(nc(-c3ccccc3)n2C)n(C)c1=O	u	-1.9%	x
COc1ccc(C(=O)OC(C(=O)c2ccc(C)cc2)c2ccccc2)cc1 (stereo unspecified)	18.8%	-9.5%	x
C[C@]12CC[C@H]3c4ccc(O)cc4CC[C@@H]3[C@H]1CC[C@@H]2OP(=O)(O)O	x	6.7%[14.2 µM]	x
CCN1/C(=C/c2sc(-c3ccccc3C)c[n+]2C)Sc2ccccc21	-0.7%	10µM*	-9.1%
CCc1c(C)sc(NC(=S)N2CCN(S(C)(=O)=O)CC2)c1C(=O)OC	1.7%	-0.1%	28.2µM*
COc1ccc2c(c1)OC1(O)COc3cc(OC)c(OC)cc3C1=C2 (stereo unspecified)	x	3.5%	24.1%
COC(=O)C1=C[C@@H](C(=O)OC)[C@@H]2C3=C(C(=O)[C@@]2(C)NC(=O)c2ccccc2)[C@H](C)[C@@H]2C(=O)N(c4ccccc4)C(=O)[C@@H]2[C@@H]3C1	-7.0%	x	x
COC(=O)C1=C(C)N(Cc2ccccc2)[C@]23O[C@](C(=O)OC)(C(=O)N2C1c1ccccc1)C(c1ccccc1)C3C(=O)c1ccccc1 (stereo partly specified)	14.2%[13.1 µM]	x	x
Cc1ccc(C(=O)NC(=S)/C=C2\N(C)c3ccccc3C2(C)C)cc1	x	53.9%	25.1µM*
c1ccc(-c2ccc(N3CC4(CCNCC4)C3)cc2)cc1	x	-7.9%	20µM*
CS(=O)(=O)N1CCC2(CC1)CN(c1cccc(-c3ccccc3)c1)C2	x	-11.8%	5.5%
CN(C)c1ccc(N=Nc2ccccc2C(=O)OCC(=O)NCC2CCCCC2)cc1	2.9%	-11.6%	12.6µM*
NCCC[C@@H](CC(=O)N[C@@H]1CCNC[C@H]1C(=O)N[C@H](CC(=O)N[C@@H](CCC(=O)O)CC(=O)O)Cc1c[nH]c2ccccc12)NC(=O)C[C@H](Cc1c[nH]c2ccccc12)NC(=O)[C@@H]1CCCC[C@H]1N	-4.7%	-1.3%	-2.6%
SMILES	CBFb RUNX1 block	RGS12 GoLoco inh	ERK EGF block
COc1ccc(C2CC(c3ccccc3)=NN2C(=O)COC(=O)c2cccnc2Cl)cc1 (stereo unspecified)	-6.3%	-3.2%	3.0%
Cc1ccc(N=CC2=C(O)CC(c3ccccc3Cl)CC2=O)cc1 (stereo unspecified)	5.6%	-1.2%	20µM*
Cc1ccc(-n2cccc2/C=C2/NC(=O)N(CC(=O)Nc3cccc(C)c3)C2=O)cc1	-7.8%	7.94µM*	-4.1%
COc1ccc(C(=O)Nc2c(-c3cccs3)c(=O)c3ccccc3n2C)cc1	2.0%	5.8%	5.62µM*
CCCCOc1ccc(C2OC34CCCCC3C(C#N)(C#N)C2(C#N)C(=N)O4)cc1 (stereo unspecified)	2.6%	25.1µM*	x
Cc1[nH]c2ccccc2c1C(=O)CN1C(=O)C(=O)N(C2CCCC2)C1=O	0.9%	9.3%	7.9%[57.5 µM]
Cc1ccc(C(=O)Nc2c(-c3cccs3)c(=O)c3ccccc3n2C)cc1	-4.0%	9.6%	x
Cc1cc(C)c(-c2cc([C@H](C)O/N=C\[C@@H](C)[C@H](OCc3ccccc3)C(C)C)on2)c(C)c1	20.5%[13.1 µM]	x	x
CC(=O)c1c(COC(=O)c2cccnc2)nc2ccccc2[n+]1[O-]	-6.5%	8.91µM*	x
COC1(OC)N=C(N)C2(C#N)C(c3ccccc3)NC(C)=CC12C#N (stereo unspecified)	6.0%	-15.7%	x
Cc1noc(C)c1-c1cncnc1-n1ccnc1	x	-2.3%	x
Cc1ncc(C[n+]2csc(CCOP(=O)(O)OP(=O)(O)O)c2C)c(N)n1	0.3%	5.3%	x
